Assay results published in PubChem BioAssay AID1159580 (chemical genetic matrix, 2015).
“And” between values parts separate entries of the source, which are not always exact repeats. Equal entries are not always repeated. Among all 5,500 compounds or so, about 2,000 (36%) were called active. Another 18% or so got no clear call; they are omitted. Rule as the data show it: active = normalized growth mostly below about 0.91 (no sharp cut-off); inconclusive = no clear call, values can overlap the other calls; inactive = mostly above about 0.92. The list shows a part of the results.

Experiment: chemical genetic growth profiling, strain panel (AID 1159580);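 also: tested at 20 µM; growth read once vehicle control cultures reached saturation at 30 °C; 1 = growth at the plate median or of vehicle wells; lower values mean less growth of the strain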
Settings: S. cerevisiae deletion strains, growth OD

Measured: normalized growth

COc1nc(NC(C)C)nc(NC(C)C)n1
inactive: locus YAL013W, strain DEP1, stronger effect = lower value 1.01 | locus YAL021C, strain ccr4, stronger effect = lower value 0.991 | locus YAL026C, strain drs2, stronger effect = lower value 1.04 | locus YAL030W, strain snc1, stronger effect = lower value 1.02 | locus YBL061C, strain skt5, stronger effect = lower value 1.03 | locus YBR009C, strain hhf1, stronger effect = lower value 1.06 | locus YBR021W, strain FUR4, stronger effect = lower value 1.04 | locus YBR023C, strain chs3, stronger effect = lower value 1.03 | locus YBR171W, strain sec66, stronger effect = lower value 1.02 | locus YBR229C, strain ROT2, stronger effect = lower value 0.999 | locus YBR231C, strain swc5, stronger effect = lower value 1.02 | locus YBR279W, strain paf1, stronger effect = lower value 1.01 | locus YCL011C, strain gbp2, stronger effect = lower value 1.02 | locus YCL016C, strain dcc1, stronger effect = lower value 1.01 | locus YCL029C, strain bik1, stronger effect = lower value 1.02 | locus YCL069W, strain vba3, stronger effect = lower value 1.01 | locus YCR088W, strain abp1, stronger effect = lower value 1.02 | locus YDL005C, strain med2, stronger effect = lower value 1.02 | locus YDL035C, strain GPR1, stronger effect = lower value 1.02 | locus YDL040C, strain nat1, stronger effect = lower value 1 | locus YDL074C, strain BRE1, stronger effect = lower value 1.05 | locus YDL101C, strain DUN1, stronger effect = lower value 1.02 | locus YDL134C, strain PPH21, stronger effect = lower value 1 | locus YDL185W, strain tfp1, stronger effect = lower value 1.03 | locus YDL192W, strain arf1, stronger effect = lower value 1.03 | locus YDR001C, strain nth1, stronger effect = lower value 1.02 | locus YDR069C, strain doa4, stronger effect = lower value 1.02 | locus YDR101C, strain arx1, stronger effect = lower value 1.01 | locus YDR137W, strain rgp1, stronger effect = lower value 1.02 | locus YDR150W, strain NUM1, stronger effect = lower value 1.01 | locus YDR159W, strain sac3, stronger effect = lower value 1.07 | locus YDR162C, strain NBP2, stronger effect = lower value 1.01 | locus YDR195W, strain ref2 0.995 | locus YDR297W, strain sur2, stronger effect = lower value 1.03 | locus YDR318W, strain mcm21, stronger effect = lower value 1.02 | locus YDR334W, strain swr1, stronger effect = lower value 1.01 | locus YDR335W, strain msn5, stronger effect = lower value 1.01 | locus YDR388W, stronger effect = lower value 1.03 | locus YDR392W, strain spt3, stronger effect = lower value 1.01 | locus YDR502C, strain sam2, stronger effect = lower value 1.02 | locus YEL003W, strain gim4, stronger effect = lower value 1.02 | locus YEL037C, strain rad23, stronger effect = lower value 1.02 | locus YEL061C, strain CIN8 (second series), stronger effect = lower value 1.03 | locus YEL061C, strain CIN8, stronger effect = lower value 1 | locus YER015W, strain faa2, stronger effect = lower value 1.02 | locus YER016W, strain bim1, stronger effect = lower value 1.01 | locus YER110C, stronger effect = lower value 1.02 | locus YER111C, strain swi4, stronger effect = lower value 1.02 | locus YER155C, strain BEM2 (second series), stronger effect = lower value 1.03 | locus YER155C, strain BEM2, stronger effect = lower value 1.01 | locus YER167W, strain BCK2, stronger effect = lower value 1.01 | locus YFR010W, strain ubp6, stronger effect = lower value 1.03 | locus YGL078C, strain dbp3, stronger effect = lower value 1.01 | locus YGL086W, strain mad1, stronger effect = lower value 1.01 | locus YGL167C, strain pmr1, stronger effect = lower value 1.02 | locus YGL173C, strain kem1, stronger effect = lower value 1.04 | locus YGL227W, strain vid30, stronger effect = lower value 1.04 | locus YGL240W, strain doc1, stronger effect = lower value 1.02 | locus YGL248W, strain PDE1, stronger effect = lower value 1.01 | locus YGL253W, strain hxk2, stronger effect = lower value 1.03 | locus YGR078C, strain PAC10, stronger effect = lower value 1.02 | locus YGR135W, strain pre9, stronger effect = lower value 1.02 | locus YGR229C, strain SMI1, stronger effect = lower value 1.02 | locus YGR252W, strain gcn5, stronger effect = lower value 1.05 | locus YHR013C, strain ard1, stronger effect = lower value 1.03 | locus YHR027C, strain rpn1, stronger effect = lower value 1.03 | locus YHR030C, strain SLT2, stronger effect = lower value 1.01 and 1.07 | locus YHR079C, strain IRE1 (second series), stronger effect = lower value 1.02 | locus YHR079C, strain IRE1, stronger effect = lower value 1.03 | locus YHR094C, strain hxt1, stronger effect = lower value 1.01 | locus YHR129C, strain ARP1, stronger effect = lower value 1.01 | locus YHR142W, strain chs7, stronger effect = lower value 1.04 | locus YHR200W, strain rpn10, stronger effect = lower value 1.01 | locus YIL066C, strain RNR3, stronger effect = lower value 1.02 | locus YIL073C, strain SPO22, stronger effect = lower value 1.08 | locus YIL125W, strain kgd1, stronger effect = lower value 1.01 | locus YIR030C, strain dcg1, stronger effect = lower value 1.01 | locus YJL092W, strain hpr5, stronger effect = lower value 1.02 | locus YJL095W, strain BCK1 (second series), stronger effect = lower value 1.04 | locus YJL095W, strain BCK1, stronger effect = lower value 1.01 and 1.06 | locus YJL115W, strain asf1, stronger effect = lower value 1.02 | locus YJL129C, strain trk1, stronger effect = lower value 1.02 | locus YJL134W, strain LCB3, stronger effect = lower value 1.01 | locus YJL154C, strain vps35, stronger effect = lower value 1.01 | locus YJL164C, strain tpk1, stronger effect = lower value 1.01 | locus YJL166W, strain qcr8, stronger effect = lower value 1.03 | locus YJL168C, strain set2, stronger effect = lower value 1.02 | locus YJL187C, strain SWE1 (second series), stronger effect = lower value 1.01 | locus YJL187C, strain SWE1, stronger effect = lower value 1 | locus YJR043C, strain POL32, stronger effect = lower value 1.03 | locus YJR066W, strain TOR1, stronger effect = lower value 1
